Rows were chosen to be rich in hits. Some 0.52% of all compounds tested hit in one or more screens of this group.
USP2a block – qHTS Assay for Inhibitors of Ubiquitin-specific Protease USP2a Using CHOP2 as the Reporter; Ubiquitin carboxyl-terminal hydrolase 2 (Homo sapiens), O75604; USP2 core, Ub-CHOP2 coupled fluorogenic reporter, 485/531; Potency, µM (highest dose often 38.3 µM), inactives show at the highest dose activity change, negative = inhibition, actives largely listed as inhibitors; 0.01% of 330,000 active;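 also: plate controls were DMSO wells for no effect and full inhibition by NEM control for full effect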
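USP2 core (10nM final) preincubated 30min RT with compound in 20mM Tris-HCl pH 8.0, 2mM CaCl2, 2mM beta-mercaptoethanol, 0.05% CHAPS; 25nM Ub-CHOP2 plus 25nM reporter substrate added, fluorescence (Ex485/Em531) read after 60min.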
GLS inhibitor – qHTS for Inhibitors of Glutaminase (GLS). GLS enzymatic activity, qHTS titration. Potency, µM (doses to about 45.5 µM), for the others: top-dose activity change, negative = inhibition, actives largely listed as inhibitors. 0.21% of 410,000 active. AID 624170, 2012
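Human kidney-isoform GLS in 45 mM KH2PO4 pH 8.2, 0.02% Tween-20, with compound, started with 1mM L-Glutamine (added stock). Glutamate oxidase/HRP/Amplex red coupled fluorescence read at start and after 30 min at RT.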
KAT2A inh – qHTS Assay for Inhibitors of GCN5L2; GCN5L2 HAT assay, ThioGlo1 CoA-SH fluorescence; Potency, µM (top dose mostly 58.9 µM), for the others: at the highest dose activity change, negative = inhibition, hits mostly inhibitors; 0.21% of 390,000 active
Target sequence (Q92830 whole entry, looked up): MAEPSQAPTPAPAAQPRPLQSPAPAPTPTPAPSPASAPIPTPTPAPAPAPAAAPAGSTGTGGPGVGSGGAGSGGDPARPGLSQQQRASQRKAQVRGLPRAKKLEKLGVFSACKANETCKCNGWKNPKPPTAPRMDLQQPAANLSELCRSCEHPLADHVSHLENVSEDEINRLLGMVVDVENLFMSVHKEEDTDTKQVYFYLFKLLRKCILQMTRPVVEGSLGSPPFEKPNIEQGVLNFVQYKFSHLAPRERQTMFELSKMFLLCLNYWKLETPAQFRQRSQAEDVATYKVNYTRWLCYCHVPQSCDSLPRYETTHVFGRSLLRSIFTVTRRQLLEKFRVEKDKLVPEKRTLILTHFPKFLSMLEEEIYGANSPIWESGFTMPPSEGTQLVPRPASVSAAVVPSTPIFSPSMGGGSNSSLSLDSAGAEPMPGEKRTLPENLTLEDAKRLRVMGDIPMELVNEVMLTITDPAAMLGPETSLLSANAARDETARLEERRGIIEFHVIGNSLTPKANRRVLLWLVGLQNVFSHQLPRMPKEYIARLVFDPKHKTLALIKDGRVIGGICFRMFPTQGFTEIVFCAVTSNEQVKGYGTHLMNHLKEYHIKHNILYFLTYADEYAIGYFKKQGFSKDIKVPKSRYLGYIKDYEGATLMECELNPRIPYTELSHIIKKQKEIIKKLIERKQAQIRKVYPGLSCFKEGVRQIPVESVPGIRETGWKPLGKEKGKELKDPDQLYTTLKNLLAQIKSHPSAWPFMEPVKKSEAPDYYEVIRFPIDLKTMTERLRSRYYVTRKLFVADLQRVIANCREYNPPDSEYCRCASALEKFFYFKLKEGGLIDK
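GCN5L2 (20 nM) in 50mM HEPES pH 7.5, 0.1mM EDTA, 0.01% Tween-20 preincubated 15 min with compounds at room temperature. Reaction started with H3(1-25) 75uM, acetyl-CoA 70uM, ThioGlo1 50uM; CoA-thiol fluorescence (Ex340/Em540) read at 0 and 20 min.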
Tb PGK inh – qHTS Assay to Find Inhibitors of Phosphoglycerate Kinase. Phosphoglycerate kinase, glycosomal (Trypanosoma brucei brucei), P07378. PGK/GAPDH coupled, Kinase-Glo luminescence, 60 min. Potency, µM (doses to about 57.5 µM), for the others: at the highest dose activity change, negative = inhibition, most hits filed as inhibitors. 0.043% of 380,000 active. AID 602233, 2012; also: nearly all actives have a fitted effect of over 60% in size
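Recombinant glycosomal PGK reaction used 1,3-bisphosphoglycerate generated in-well by GAPDH (100nM final) in 100mM TEA pH 7.6, 5mM MgCl2, 0.01% Tween-20. After 60 minutes at room temperature, ATP was read by Kinase-Glo Plus luminescence end-point.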
Tb PFK inh – qHTS Assay to Find Inhibitors of T. brucei phosphofructokinase. AID 485367, 2010. 0.17% of 330,000 active. T. brucei PFK, ADP-Glo luminescence. Potency, µM (doses to about 57.5 µM), for the others: at the highest dose activity, negative = inhibition, most hits filed as inhibitors. ATP-dependent 6-phosphofructokinase (Trypanosoma brucei brucei), O15648;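 also: 0% = uninhibited 1x PFK enzyme wells and -100% = no-enzyme wells; nearly all actives have a fitted effect of over 60% in size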
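1.25 nM PFK with 0.5 mM F6P and 0.1 mM ATP in 0.1 M TEA pH 8.0, 5 mM MgCl2, incubated 45 min at room temperature; ADP measured by ADP-Glo luminescence; compounds titrated up to 57 uM.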
An asterisk follows results filed as active; i = inactive; ? = inconclusive; . = not tested or not shown; ! = repeats disagree; [ ] = dose if it differs, or a comment. Calls follow the shape of the dose curve; as a rule, active = well fitted curve in the direction sought with a large enough effect; inconclusive = small, poorly fitted or top-dose-only effect, or another doubt; inactive = no such curve, though single readings can be large; an effect the other way counts as inactive or inconclusive. Unless noted, % is scaled to controls: 0 for no effect and ±100 for the full control effect; potency is read from the fitted curve at half-maximal effect.

SMILES	USP2a block	GLS inhibitor	KAT2A inh	Tb PGK inh	Tb PFK inh
CC(C)n1c(O)c(C2c3cc(Cl)ccc3Oc3[nH]c(=O)n(C(C)C)c(=O)c32)c(=O)[nH]c1=O (configuration not stated)	2%	?	28µM*	i	24%
Cc1ccc(N/N=C/c2c(O)n(-c3ccccc3)c(=O)[nH]c2=O)cc1	0%	0%	-26%	i	-1%
COc1cc(CN2CCN(C(=O)Cc3ccccc3)CC2)cc(OC)c1OC	0%	3%	0%	-2%	0%
O=C1NC(=S)N(Cc2ccco2)C(=O)/C1=C\c1cccs1	?	.	8.9µM*	.	?
Cc1[nH]n(-c2ccccc2)c(=O)c1C(c1cccc([N+](=O)[O-])c1O)c1c(C)[nH]n(-c2ccccc2)c1=O	-4%	10µM*	-2%	-4%	?
COc1ccc(CN2C(=O)NC(=O)/C(=C/c3ccc([N+](=O)[O-])s3)C2=O)cc1	-2%	-22%	?	?	-1%
CN1C2CC(=O)CC1C(O)C2 (configuration not stated)	.	.	-13%	.	.
CNC(C)Cc1ccc2c(c1)OCO2 (configuration not stated)	.	-3%[99.4 µM]	.	.	.
O=C1NC(=S)NC(=O)C1=Cc1ccc2c(c1)CCN2CCCCl	-10%	10µM*	3%	?	-15%
CC1=C2C(=O)C3C(CC=C4C[C@@H](O)CC[C@@]43C)[C@@H]2CC[C@]12O[C@@H]1C[C@H](C)CN[C@H]1C2C (some centres not stated)	.	.	31%	.	.
O=C1NS(=O)c2cc([N+](=O)[O-])cc([N+](=O)[O-])c21 (configuration not stated)	0%	-1%	1%	-8%	2%
COc1ccc(C(=O)Cn2c(NCCCl)nc3ccccc32)cc1	2%	18%	-2%	4%	1%
O=C(O)c1cccc2c1NC(C(=O)O)C1CC(Sc3ccccc3[N+](=O)[O-])C(Cl)C21 (configuration not stated)	?	7.1µM*	?	11µM*	?
O=C(O)c1cc(O)c(O)c(O)c1	.	10µM*	?	.	.
C=C/C(=C/C(=O)C[C@H](C)C[C@@H](C)CC[C@H](O)[C@H](C)C(=O)C[C@@H](O)[C@H](C)[C@@H](C)OC(=O)C[C@@H](O)C1=C(C)C(=O)OC1=O)CC	.	.	3.2µM*	.	.
C[C@H](CCC(=O)O)[C@H]1CC[C@H]2[C@@H]3CC[C@@H]4C[C@H](O)CC[C@]4(C)[C@H]3CC[C@]12C	-3%	16%	25µM*!	-15%	-1%
COc1ccc(N2C(=O)NC(=O)/C(=C\c3ccc([N+](=O)[O-])s3)C2=O)cc1	0%	13µM*	-20%	-15%	-12%
COc1ccc(CC2NC[C@H](O)[C@H]2OC(C)=O)cc1 (some centres not stated)	.	.	-1%	.	.
C=CCN1C(=O)/C(=C/c2cccs2)C(=O)NC1=S	0%	-11%	29%	3%	0%
O=C1Nc2ccccc2Sc2ccccc21	5%	3%	0%	-1%	1%
CC1(C)[C@@H](O)C[C@H]2[C@](C)(O)[C@@H]3CC[C@H]4[C@@H](O)[C@@]3(C[C@@H](O)[C@@]21O)C[C@@]4(C)O	.	.	7%	.	.
CCC(=O)OC1[C@@H](N2CCCCC2)C[C@H]2[C@@H]3CC[C@H]4C[C@H](OC(C)=O)[C@@H](N5CCCCC5)C[C@]4(C)[C@H]3CC[C@]12C (some centres not stated)	.	0%	.	.	.
COc1ccc(C[C@H]2c3cc(OC)c(OC)cc3CCN2C)cc1OC	.	.	8.9µM*	.	.
CN(C)C1C(=O)C(C(N)=O)C(=O)C2(O)C(=O)C3C(=O)c4c(O)cccc4C(C)(O)C3C(O)C12 (configuration not stated)	.	6.3µM*	10µM*	.	.
C=CCN1C(=O)NC(=O)/C(=C\c2ccc(-c3ccccc3[N+](=O)[O-])o2)C1=O	4%	18µM*	-11%	-1%	24%
SMILES	USP2a block	GLS inhibitor	KAT2A inh	Tb PGK inh	Tb PFK inh
C[C@@H]1O[C@@H](O[C@H]2CC[C@@H](O[C@H]3[C@H](O)C[C@H](c4ccc5c(c4O)C(=O)C4=C(C5=O)[C@@]5(O)C(=O)C[C@](C)(O[C@H]6CC[C@H](O[C@H]7C=CC(=O)[C@H](C)O7)[C@H](C)O6)C[C@@]5(O)C=C4)O[C@@H]3C)O[C@H]2C)C=CC1=O	.	.	-42%	.	.
O=C(Nc1cccc(Br)c1)c1c(O)c2c(n(Cc3ccccc3)c1=O)CCCC2	-19%	0%	-5%	-5%	-3%
CC1(C)C(O)CC(O)[C@]2(C)C1CC(=O)[C@]1(C)C2CC[C@@]2(C)C(c3ccoc3)OC(=O)C3OC321 (some centres not stated)	.	.	-2%	.	.
Cc1cc(/C=C2\C(=O)NC(=O)N(c3ccc(Br)cc3)C2=O)c(C)n1-c1cc(C(=O)O)cc(C(=O)O)c1	-1%	10µM*	-4%	14µM*	-21%
O=[N+]([O-])/C=C/c1c(Cl)cccc1Cl	.	7.9µM*	.	-1%	.
Cc1cc(=O)oc2cc3c(cc12)CCCN3	3%	?	22µM*	.	6%
CS(=N)(=O)CC[C@@H](N)C(=O)O (some centres not stated)	.	.	12%[21.4 µM]	.	.
C[C@@H]1O[C@@H](OC2CC(O)C3(CO)C4C(CCC3(O)C2)C2(O)CCC(C3=CC(=O)OC3)C2(C)C[C@H]4O)[C@H](O)[C@H](O)[C@H]1O (some centres not stated)	.	.	9%	.	.
CCC(=O)Nc1ccc(Cl)c(Cl)c1	.	2%	-17%	2%	.
O=C1NC(=O)N(Cc2ccco2)C(=O)/C1=C/c1ccc(-c2cccc([N+](=O)[O-])c2)o1	2%	13%	20µM*	?	-27%
CN(C)[C@@H]1C(=O)C(C(N)=O)=C(O)[C@@]2(O)C(=O)C3=C(O)c4c(O)cccc4[C@@](C)(O)[C@H]3[C@H](O)[C@@H]12	?	7.1µM*	28µM*!	?	?
CC(C)=CCCC1(C)C=Cc2c(O)c3c(c(CC=C(C)C)c2O1)OC12C(=CC4CC1C(C)(C)OC2(C/C=C(/C)C(=O)O)C4=O)C3=O (configuration not stated)	.	.	32µM*	.	.
COC(=O)C(O)(c1ccc(NC(=O)NC2CCCCC2)cc1)C(F)(F)F (configuration not stated)	3%	0%	-6%	-6%	-8%

Bioassay records as filed in PubChem.
